Source: PubChem BioAssay (Tox21)
A number with no mark means an inactive call. Results filed as inconclusive are left out. A call without a number means that no potency is given here. Activity calls are given as the source filed them. Unless noted, the call rests on the fitted dose curve; in most records, active means well fitted curve in the direction sought with a large enough effect in the repeat runs; inconclusive means weak or mixed curves; inactive means no such curve, though single readings can be large; an effect the other way counts as inactive or inconclusive.

Experiments:
[1] = target: Thyrotropin-releasing hormone receptor (Homo sapiens) (UniProt P34981); assay: qHTS assay to identify small molecule agonists of the thyrotropin-releasing hormone receptor (TRHR) signaling pathway (AID 1346891; calls by dose curve; further: series mostly up to about 58 µM)
Thyrotropin-releasing hormone receptor (Homo sapiens), sequence (P34981 whole entry, looked up): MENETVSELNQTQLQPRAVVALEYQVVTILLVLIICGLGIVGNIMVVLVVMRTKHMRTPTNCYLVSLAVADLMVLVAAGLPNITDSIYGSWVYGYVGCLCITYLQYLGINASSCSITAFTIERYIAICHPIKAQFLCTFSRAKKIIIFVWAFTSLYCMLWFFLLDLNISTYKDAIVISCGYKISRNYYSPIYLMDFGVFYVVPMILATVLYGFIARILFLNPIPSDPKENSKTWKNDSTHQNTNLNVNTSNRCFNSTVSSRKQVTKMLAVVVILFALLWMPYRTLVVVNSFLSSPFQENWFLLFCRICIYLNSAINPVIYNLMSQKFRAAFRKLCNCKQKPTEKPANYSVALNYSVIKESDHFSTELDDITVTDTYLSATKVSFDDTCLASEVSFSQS
Method in brief: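 TRHR-expressing HEK293 cells were plated 18 h at 37 °C/5% CO2, loaded with calcium dye 2 h at 37 °C, then given compound in DMSO; fluorescence was read kinetically for 3 min at 1 s intervals.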

[2] = Caspase-3/7 induction in HepG2 cells by small molecules, qHTS assay (AID 1346978); further: nearly all actives have a fitted effect of over 15% in size
Method in brief: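 Wild-type HepG2 cells, 2,000/well, settled 5 hr at 37 C and 5% CO2, then compound-treated for 17 hr; caspase-3/7 activity read by luminescent Caspase-Glo 3/7 after 30 min at room temperature.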

[3] = Caspase-3/7 induction in CHO-K1 cells by small molecules, qHTS assay (AID 1346980); further: nearly all actives have a fitted effect of over 15% in size; further: potency means the concentration at half of the fitted maximal effect
Method in brief: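 Wild-type CHO-K1 cells exposed to compounds for 17hr at 37 C, 5% CO2. Caspase-3/7 activity then measured by Caspase-Glo 3/7 luminescence after 30min at room temperature.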

[4] = target: Nuclear receptor subfamily 1 group I member 2 (Homo sapiens) (UniProt O75469); assay: Human pregnane X receptor (PXR) small molecule agonists, qHTS assay (AID 1346982); further: nearly all actives have a fitted effect of over 35% in size; further: potency means the concentration at half of the fitted maximal effect
Nuclear receptor subfamily 1 group I member 2 (Homo sapiens), sequence (O75469 whole entry, looked up): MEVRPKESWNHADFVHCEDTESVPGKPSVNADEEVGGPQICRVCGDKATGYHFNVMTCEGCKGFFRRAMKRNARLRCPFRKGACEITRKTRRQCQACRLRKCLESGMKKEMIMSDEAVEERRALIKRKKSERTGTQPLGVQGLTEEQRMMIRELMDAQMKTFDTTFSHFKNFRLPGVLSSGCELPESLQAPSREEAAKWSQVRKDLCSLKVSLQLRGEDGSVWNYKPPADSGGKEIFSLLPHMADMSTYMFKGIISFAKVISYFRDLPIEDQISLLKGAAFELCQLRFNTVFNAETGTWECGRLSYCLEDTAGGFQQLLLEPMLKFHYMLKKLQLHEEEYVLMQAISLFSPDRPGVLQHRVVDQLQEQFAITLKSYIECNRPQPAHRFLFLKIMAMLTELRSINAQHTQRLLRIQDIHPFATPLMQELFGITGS
Method in brief: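 HepG2 PXR-Luc reporter line, 5% charcoal-stripped FBS; 5 hr pre-incubation, compound (DMSO) 24 hr at 37 C/5% CO2; ONE-Glo 30 min RT; luminescence read-out.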

[5] = target: Cytochrome P450 2D6 (Homo sapiens) (UniProt P10635); assay: Cytochrome P450 Family 2 Subfamily D Member 6 (CYP2D6) small molecule antagonists: luciferase reporter qHTS assay (AID 1671196); further: nearly all actives have a fitted effect of over 50% in size; further: potency means the concentration at half of the fitted maximal effect
Cytochrome P450 2D6 (Homo sapiens), sequence (P10635 whole entry, looked up): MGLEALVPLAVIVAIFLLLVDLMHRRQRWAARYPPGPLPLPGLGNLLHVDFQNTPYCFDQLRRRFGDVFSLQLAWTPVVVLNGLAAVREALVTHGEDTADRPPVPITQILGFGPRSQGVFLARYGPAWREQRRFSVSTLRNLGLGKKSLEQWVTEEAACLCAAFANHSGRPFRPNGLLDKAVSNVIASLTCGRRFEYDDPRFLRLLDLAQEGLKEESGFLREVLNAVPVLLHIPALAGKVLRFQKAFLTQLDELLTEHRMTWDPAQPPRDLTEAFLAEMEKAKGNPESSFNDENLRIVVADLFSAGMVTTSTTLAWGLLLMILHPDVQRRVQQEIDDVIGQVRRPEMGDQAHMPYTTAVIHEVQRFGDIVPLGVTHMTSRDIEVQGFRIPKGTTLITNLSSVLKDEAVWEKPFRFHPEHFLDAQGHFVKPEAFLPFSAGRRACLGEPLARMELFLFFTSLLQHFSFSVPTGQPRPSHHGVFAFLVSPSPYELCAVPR
Method in brief: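 Luminogenic proluciferin substrate, CYP2D6 enzyme; 10 min RT preincubation with compound, NADPH regeneration system added, 1 h RT. Stop/detection reagent, 20 min RT, luminescence read (RLU). Signal proportional to CYP activity.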

[6] = target: Cytochrome P450 2C19 (Homo sapiens) (UniProt P33261); assay: Cytochrome P450 Family 2 Subfamily C Member 19 (CYP2C19) small molecule antagonists: luciferase reporter qHTS assay (AID 1671197); further: nearly all actives have a fitted effect of over 65% in size; further: potency means the concentration at half of the fitted maximal effect
Cytochrome P450 2C19 (Homo sapiens), sequence (P33261 whole entry, looked up): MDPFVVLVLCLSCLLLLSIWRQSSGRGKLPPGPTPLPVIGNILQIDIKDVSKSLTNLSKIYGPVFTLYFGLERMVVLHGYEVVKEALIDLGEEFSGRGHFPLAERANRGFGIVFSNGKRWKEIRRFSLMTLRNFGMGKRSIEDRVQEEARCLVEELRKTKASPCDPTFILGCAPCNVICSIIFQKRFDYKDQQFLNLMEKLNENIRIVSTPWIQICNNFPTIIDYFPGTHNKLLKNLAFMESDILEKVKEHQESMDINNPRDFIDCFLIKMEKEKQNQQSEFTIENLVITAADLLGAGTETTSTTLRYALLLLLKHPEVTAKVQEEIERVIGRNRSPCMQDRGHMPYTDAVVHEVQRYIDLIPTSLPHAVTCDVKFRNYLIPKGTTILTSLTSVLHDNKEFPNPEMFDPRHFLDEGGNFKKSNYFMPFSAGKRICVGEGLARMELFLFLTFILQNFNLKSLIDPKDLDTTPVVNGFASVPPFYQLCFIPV
Method in brief: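 CYP2C19 P450-Glo, 1536-well qHTS. Cpd + enzyme/proluciferin substrate 10 min RT; + NADPH regen, 37C 1 h; stop with luciferin detection reagent, 20 min RT, luminescence (RLU). Pos ctrl ketoconazole.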

[7] = target: Voltage-gated inwardly rectifying potassium channel KCNH2 (Homo sapiens) (UniProt Q12809); assay: Human Ether-a-go-go-Related Gene (hERG) channel small molecule antagonists: fluorescence cell-based qHTS assay (AID 1671200); further: nearly all actives have a fitted effect of over 50% in size; further: potency means the concentration at half of the fitted maximal effect
Voltage-gated inwardly rectifying potassium channel KCNH2 (Homo sapiens), sequence (Q12809 whole entry, looked up): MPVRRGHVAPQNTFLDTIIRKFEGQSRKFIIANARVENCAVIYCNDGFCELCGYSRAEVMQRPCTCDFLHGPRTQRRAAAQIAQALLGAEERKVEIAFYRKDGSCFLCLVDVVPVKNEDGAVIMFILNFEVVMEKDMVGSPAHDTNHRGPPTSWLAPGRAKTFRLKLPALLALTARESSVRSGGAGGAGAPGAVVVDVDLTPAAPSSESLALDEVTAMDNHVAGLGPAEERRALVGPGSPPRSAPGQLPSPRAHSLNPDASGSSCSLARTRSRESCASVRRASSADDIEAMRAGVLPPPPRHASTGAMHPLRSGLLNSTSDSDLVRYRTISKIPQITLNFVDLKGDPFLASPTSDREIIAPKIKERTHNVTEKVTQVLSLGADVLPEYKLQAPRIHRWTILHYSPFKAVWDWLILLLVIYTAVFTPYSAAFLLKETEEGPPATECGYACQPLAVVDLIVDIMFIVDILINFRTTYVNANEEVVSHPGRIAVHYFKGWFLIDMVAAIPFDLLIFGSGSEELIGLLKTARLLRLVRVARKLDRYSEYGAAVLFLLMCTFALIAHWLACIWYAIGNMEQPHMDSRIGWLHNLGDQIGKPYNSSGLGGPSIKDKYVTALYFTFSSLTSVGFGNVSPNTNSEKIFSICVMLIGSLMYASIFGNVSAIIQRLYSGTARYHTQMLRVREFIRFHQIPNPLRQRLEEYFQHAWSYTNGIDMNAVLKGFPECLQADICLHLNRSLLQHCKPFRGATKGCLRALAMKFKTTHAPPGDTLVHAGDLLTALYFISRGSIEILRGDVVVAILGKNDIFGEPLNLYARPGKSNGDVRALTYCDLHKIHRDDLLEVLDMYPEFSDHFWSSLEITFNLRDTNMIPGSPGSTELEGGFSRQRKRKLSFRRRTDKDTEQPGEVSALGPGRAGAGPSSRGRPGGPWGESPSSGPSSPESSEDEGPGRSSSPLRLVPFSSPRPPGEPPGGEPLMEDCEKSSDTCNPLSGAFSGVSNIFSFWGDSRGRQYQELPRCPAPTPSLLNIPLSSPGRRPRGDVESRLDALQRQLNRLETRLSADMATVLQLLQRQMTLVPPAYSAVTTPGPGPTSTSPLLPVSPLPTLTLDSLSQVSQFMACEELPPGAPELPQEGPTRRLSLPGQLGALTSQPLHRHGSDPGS
Method in brief: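 U2OS cells expressing the channel were plated at 1000 cells/well, incubated overnight at 37 C, then loaded with FluxOR II thallium-sensitive dye for 1 h at room temperature in the dark, with a further 10 min at room temperature before stimulation.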

[8] = target: Cytochrome P450 3A4 (Homo sapiens) (UniProt P08684); assay: Cytochrome P450 Family 3 Subfamily A Member 4 (CYP3A4) small molecule antagonists: luciferase reporter qHTS assay (AID 1671201); further: nearly all actives have a fitted effect of over 50% in size; further: potency means the concentration at half of the fitted maximal effect
Cytochrome P450 3A4 (Homo sapiens), sequence (P08684 whole entry, looked up): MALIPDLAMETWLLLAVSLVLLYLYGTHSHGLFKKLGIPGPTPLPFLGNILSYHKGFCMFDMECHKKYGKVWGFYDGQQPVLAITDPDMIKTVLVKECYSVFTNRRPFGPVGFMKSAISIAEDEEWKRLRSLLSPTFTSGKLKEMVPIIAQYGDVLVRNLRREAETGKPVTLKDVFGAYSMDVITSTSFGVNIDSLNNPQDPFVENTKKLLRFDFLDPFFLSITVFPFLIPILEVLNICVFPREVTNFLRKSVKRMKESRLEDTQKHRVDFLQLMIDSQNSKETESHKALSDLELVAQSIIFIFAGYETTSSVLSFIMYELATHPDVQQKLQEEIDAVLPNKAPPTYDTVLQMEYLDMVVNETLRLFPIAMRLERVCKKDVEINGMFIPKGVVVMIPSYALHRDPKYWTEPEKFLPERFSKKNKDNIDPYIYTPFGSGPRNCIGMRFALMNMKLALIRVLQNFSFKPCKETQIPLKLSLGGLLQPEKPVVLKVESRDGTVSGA
Method in brief: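 P450-Glo CYP3A4 system with proluciferin substrate; compounds preincubated 10 min RT with enzyme-substrate mix, then NADPH regeneration added for 1 h RT. Detection reagent 20 min, luminescence read as relative luminescence units.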

[9] = Human pregnane X receptor (PXR) small molecule agonists, qHTS cell viability counter screen (AID 1346977); further: nearly all actives have a fitted effect of over 50% in size; further: potency means the concentration at half of the fitted maximal effect
Method in brief: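 PXR-Luc HepG2 cells in medium with 5% charcoal-stripped FBS were pre-incubated 5hr, then exposed to compounds for 24hr at 37C. Viability was read in the same wells by CellTiter-Fluor fluorescence, reagent added after 23hr with a 1hr incubation.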

[10] = Caspase-3/7 induction in CHO-K1 cells by small molecules, qHTS cell viability counter screen (AID 1346979); further: nearly all actives have a fitted effect of over 35% in size; further: potency means the concentration at half of the fitted maximal effect
Method in brief: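 Wild-type CHO-K1 cells were seeded at 1,500 per well, rested 5hr at 37 C, then exposed to compounds in DMSO. After 16hr, CellTiter-Fluor reagent was added and fluorescence read 1hr later as the viability measure.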

[11] = Caspase-3/7 induction in HepG2 cells by small molecules, qHTS cell viability counter screen (AID 1346981); further: nearly all actives have a fitted effect of over 30% in size; further: potency means the concentration at half of the fitted maximal effect
Method in brief: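 Fluorescence read-out of live-cell protease activity (CellTiter-Fluor) after 1 hr with reagent. This was measured in the same wells as the caspase-3/7 luminescence, on HepG2 cells exposed to DMSO-dissolved compounds for 16 hr at 37 C.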

[12] = target: Nuclear receptor subfamily 1 group I member 2 (Rattus norvegicus) (UniProt Q9R1A7); assay: Rat pregnane X receptor (rPXR) activation by small molecules, qHTS assay (AID 1346983); settings: rPXR luciferase reporter cells, One-Glo luminescence, 24 h; max activation: hits give high values; further: nearly all actives have a fitted effect of over 20% in size
Nuclear receptor subfamily 1 group I member 2 (Rattus norvegicus), sequence (Q9R1A7 whole entry, looked up): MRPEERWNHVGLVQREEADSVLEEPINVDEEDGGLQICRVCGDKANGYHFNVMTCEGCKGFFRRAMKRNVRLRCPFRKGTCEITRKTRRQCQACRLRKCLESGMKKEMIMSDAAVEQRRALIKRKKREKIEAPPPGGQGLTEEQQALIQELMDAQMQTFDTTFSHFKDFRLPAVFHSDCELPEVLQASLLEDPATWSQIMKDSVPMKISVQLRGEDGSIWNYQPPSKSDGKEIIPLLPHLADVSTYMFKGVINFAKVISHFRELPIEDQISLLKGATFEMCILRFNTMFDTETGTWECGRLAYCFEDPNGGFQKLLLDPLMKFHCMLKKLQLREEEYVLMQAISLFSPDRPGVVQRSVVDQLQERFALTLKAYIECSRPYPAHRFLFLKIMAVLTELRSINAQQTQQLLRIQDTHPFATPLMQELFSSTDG
Method in brief: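 Cell-based rPXR activation assay: rPXR cells, 2,000 per well, rested 5hr at 37 C, then exposed to compounds in DMSO for 24 hr at 37 C. Luciferase activity read by One-Glo luminescence after 30 min at room temperature.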

[13] = target: Cytochrome P450 2C9 (Homo sapiens) (UniProt P11712); assay: Cytochrome P450 Family 2 Subfamily C Member 9 (CYP2C9) small molecule antagonists: luciferase reporter qHTS assay (AID 1671198); further: nearly all actives have a fitted effect of over 50% in size; further: potency means the concentration at half of the fitted maximal effect
Cytochrome P450 2C9 (Homo sapiens), sequence (P11712 whole entry, looked up): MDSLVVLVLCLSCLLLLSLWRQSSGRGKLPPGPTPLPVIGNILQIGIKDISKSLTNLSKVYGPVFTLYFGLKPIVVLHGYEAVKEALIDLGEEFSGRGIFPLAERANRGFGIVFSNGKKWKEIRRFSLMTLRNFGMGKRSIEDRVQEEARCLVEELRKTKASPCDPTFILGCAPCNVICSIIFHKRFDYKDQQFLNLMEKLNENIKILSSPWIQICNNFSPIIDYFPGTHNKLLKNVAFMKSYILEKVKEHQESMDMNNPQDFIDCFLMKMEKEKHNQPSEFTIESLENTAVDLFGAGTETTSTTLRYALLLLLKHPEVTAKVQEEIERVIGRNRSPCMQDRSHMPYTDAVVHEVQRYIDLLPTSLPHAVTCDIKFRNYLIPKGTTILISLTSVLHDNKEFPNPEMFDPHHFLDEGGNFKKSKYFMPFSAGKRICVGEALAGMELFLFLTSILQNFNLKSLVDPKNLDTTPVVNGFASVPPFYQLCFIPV
Method in brief: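 P450-Glo proluciferin substrate with CYP2C9 enzyme; 10 min RT preincubation, then NADPH regeneration 1 h at 37C; luciferin detection reagent 20 min RT, luminescence in relative luminescence units.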

[14] = target: Nuclear receptor subfamily 1 group I member 2 (Homo sapiens) (UniProt O75469); assay: CYP3A4 induction through human pregnane X receptor (PXR) by small molecules, qHTS assay (AID 1346984); further: nearly all actives have a fitted effect of over 40% in size; further: potency means the concentration at half of the fitted maximal effect
Method in brief: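 HepG2-derived DPX-2 line carrying PXR plus a CYP3A4-promoter luciferase reporter; cells plated 5 hr, compound-exposed 24 hr at 37C. CYP3A4 activity probed with 3uM (final) Luciferin-IPA for 3hr, then luciferase read after One-Glo.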

[15] = target: Nuclear receptor subfamily 1 group I member 2 (Homo sapiens) (UniProt O75469); assay: Human pregnane X receptor (PXR) activation by small molecules, qHTS assay (AID 1346985); further: nearly all actives have a fitted effect of over 40% in size
Method in brief: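 DPX-2 cells (HepG2 co-transfected with a PXR response element and a CYP3A4-promoter luciferase construct) were seeded at 2,000 per well, rested 5 hr at 37C, then exposed to DMSO-dissolved compounds for 24 hr. Activation was read as luciferase luminescence.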

[16] = target: Cytochrome P450 1A2 (Homo sapiens) (UniProt P05177); assay: Cytochrome P450 Family 1 Subfamily A Member 2 (CYP1A2) small molecule antagonists: luciferase reporter qHTS assay (AID 1671199); further: nearly all actives have a fitted effect of over 50% in size; further: potency means the concentration at half of the fitted maximal effect
Cytochrome P450 1A2 (Homo sapiens), sequence (P05177 whole entry, looked up): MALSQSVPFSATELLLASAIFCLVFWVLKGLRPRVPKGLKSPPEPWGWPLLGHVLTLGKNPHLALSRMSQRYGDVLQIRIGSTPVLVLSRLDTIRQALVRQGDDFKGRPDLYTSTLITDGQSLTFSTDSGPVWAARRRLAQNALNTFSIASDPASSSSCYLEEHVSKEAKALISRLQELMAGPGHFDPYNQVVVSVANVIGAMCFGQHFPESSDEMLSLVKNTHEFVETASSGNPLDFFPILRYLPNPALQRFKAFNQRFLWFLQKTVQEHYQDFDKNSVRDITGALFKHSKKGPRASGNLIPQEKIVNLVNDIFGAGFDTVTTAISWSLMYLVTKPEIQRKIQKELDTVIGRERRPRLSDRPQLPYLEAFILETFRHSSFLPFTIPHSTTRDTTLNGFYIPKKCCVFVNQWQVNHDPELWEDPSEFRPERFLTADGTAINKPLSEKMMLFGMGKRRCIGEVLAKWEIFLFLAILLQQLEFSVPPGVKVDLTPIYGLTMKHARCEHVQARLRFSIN
Method in brief: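 Luminescence readout (relative luminescence units) after luciferin detection reagent, 20 min RT. Preceded by 1 h room-temperature CYP1A2 reaction with NADPH regeneration solution following 10 min compound preincubation with enzyme and proluciferin substrate. Furafylline positive control.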

| Structure (SMILES) | Potency [1] | Potency [2] | Potency [3] | Potency [4] | Potency [5] | Potency [6] | Potency [7] | Potency [8] | Potency [9] | Potency [10] | Potency [11] | max activation [12] [%] | Potency [13] | Potency [14] | Potency [15] | Potency [16] |
| --- | --- | --- | --- | --- | --- | --- | --- | --- | --- | --- | --- | --- | --- | --- | --- | --- |
| O=C1c2ccccc2C(=O)N1CCc1noc(-c2ccc(CN3CCCCCC3)s2)n1 | inactive | inactive | inactive | 14.1 µM (active) | 8.19 µM (active) | 8.19 µM (active) | 20.1 µM (active) | 0.231 µM (active) | – | – | – | – | – | – | – | – |
| C[C@@H]1CN(CCCn2c3ccccc3c3ccccc32)C[C@H](C)N1 | inactive | – | – | inactive | 0.389 µM (active) | inactive | 6.01 µM (active) | – | 29.8 µM (active) | 29.8 µM (active) | 29.8 µM (active) | -9.24 | inactive | – | – | – |
| O=C(O)CCC(=O)C(=O)O | – | inactive | inactive | inactive | 71 µM (active) | inactive | inactive | inactive | inactive | inactive | inactive | -0.816 | inactive | inactive | inactive | inactive |
| COc1ccccc1Oc1c(NS(=O)(=O)c2ccc(C(C)(C)C)cc2)nc(-c2ncccn2)nc1OCCO | inactive | inactive | inactive | – | – | inactive | inactive | inactive | – | – | – | – | – | – | – | inactive |
| CC1=C(CC=O)C(C)(C)CCC1 | inactive | inactive | inactive | 24.3 µM (active) | inactive | inactive | inactive | 31.7 µM (active) | – | inactive | inactive | – | – | – | – | inactive |
| CC(=O)OCCN(CCOC(C)=O)c1ccc(N=Nc2ccc([N+](=O)[O-])cc2C#N)cc1 | inactive | inactive | inactive | – | – | – | 17.4 µM (active) | 3.56 µM (active) | – | 54.5 µM (active) | – | – | 15.9 µM (active) | – | – | – |
| Oc1ccc(Cl)c2cccnc12 | inactive | inactive | 6.68 µM (active) | – | inactive | inactive | inactive | – | – | 6.68 µM (active) | inactive | -0.0207 | – | 2.51 µM (active) | inactive | inactive |
| C[C@@]12CCC[C@H]1[C@@H]1CC[C@H]3C[C@@H](O)CC[C@]3(C)[C@H]1CC2 | inactive | inactive | inactive | – | inactive | 7.76 µM (active) | inactive | – | – | – | inactive | – | – | – | – | inactive |
| CCOC(=O)c1ccccc1C(=C1C=C(Br)C(=O)C(Br)=C1)c1cc(Br)c(O)c(Br)c1 | inactive | inactive | inactive | 51.3 µM (active) | inactive | inactive | inactive | – | – | – | – | – | 23.7 µM (active) | – | – | – |
| O=C(CCc1ccc(O)cc1)c1c(O)cc(O)cc1O | inactive | inactive | inactive | – | – | 40.8 µM (active) | inactive | 12.9 µM (active) | – | – | inactive | – | 20.5 µM (active) | – | – | 36.4 µM (active) |
| CC1=Nc2ccc3ccccc3c2C1(C)C | inactive | inactive | inactive | 30.6 µM (active) | 35.6 µM (active) | 8.94 µM (active) | inactive | inactive | – | – | – | – | – | – | – | 20 µM (active) |
| CC1(C)[C@H](C(=O)O)N2C(=O)C[C@H]2S1(=O)=O | inactive | inactive | inactive | – | inactive | 30.9 µM (active) | inactive | inactive | – | inactive | inactive | – | inactive | – | – | inactive |
| CC(C)(C)C(=O)C(=O)O | inactive | inactive | inactive | – | inactive | inactive | inactive | – | – | inactive | inactive | – | inactive | – | – | inactive |
| OC[C@H]1O[C@@H](n2cnc3c(=S)nc[nH]c32)[C@H](O)[C@@H]1O | inactive | inactive | inactive | 11.9 µM (active) | – | 7.76 µM (active) | inactive | inactive | – | inactive | – | -1.15 | 13.8 µM (active) | inactive | inactive | – |
| CN1C[C@H](C(=O)N[C@]2(C)O[C@@]3(O)[C@@H]4CCCN4C(=O)[C@H](Cc4ccccc4)N3C2=O)C[C@@H]2c3cccc4[nH]cc(c34)C[C@H]21 | inactive | – | – | 10.6 µM (active) | – | – | – | – | 21.1 µM (active) | 26.6 µM (active) | 26.6 µM (active) | – | – | – | – | inactive |
| Nc1nc2ccc([N+](=O)[O-])cc2s1 | inactive | inactive | inactive | 30.6 µM (active) | – | 35.6 µM (active) | inactive | – | – | 47.2 µM (active) | – | – | – | – | – | 9.74 µM (active) |
| CC(C)Nc1cccnc1N1CCN(C(=O)c2cc3cc(NS(C)(=O)=O)ccc3[nH]2)CC1 | – | inactive | inactive | inactive | 5.49 µM (active) | 9.77 µM (active) | 9.52 µM (active) | – | inactive | inactive | inactive | 0.79 | 2.75 µM (active) | inactive | inactive | inactive |
| O=C=Nc1cccc(C(F)(F)F)c1 | inactive | inactive | inactive | – | inactive | – | inactive | inactive | – | – | inactive | – | inactive | – | – | inactive |
| CCCCN(CCN(CCCC)C(=O)N1CCOCC1)C(=O)N1CCOCC1 | inactive | inactive | inactive | – | inactive | inactive | inactive | – | – | inactive | inactive | – | inactive | – | – | inactive |
| OC(CCN1CCCC1)(c1ccccc1)C1CCCCC1 (centres undefined) | inactive | inactive | inactive | – | – | – | – | – | – | inactive | inactive | – | – | – | – | – |
